Results from PubChem BioAssay AID1159580 (chemical genetic matrix, 2015).
Screen size: about 5,500 compounds; about 2,000 (36%) were called active. Another 18% or so got no clear call; they are omitted. No stated cut-off is given here; in the data, active means normalized growth mostly below about 0.91 (no sharp cut-off); inconclusive means no clear call, values can overlap the other calls; inactive means mostly above about 0.92. This is one part of the list.

Assay: chemical genetic growth profiling, strain panel (AID 1159580);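 further: tested at 20 µM; growth read once vehicle control cultures reached saturation at 30 °C; 1 = growth at the plate median or of vehicle wells; lower values mean less growth of the strain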
Details: S. cerevisiae deletion strains, growth OD
[1] = locus YAL013W, strain DEP1, active compounds read low
[2] = locus YDL101C, strain DUN1, active compounds read low
[3] = locus YDR150W, strain NUM1, active compounds read low
[4] = locus YEL061C, strain CIN8, active compounds read low
[5] = locus YGR078C, strain PAC10, active compounds read low
[6] = locus YHR030C, strain SLT2, active compounds read low
[7] = locus YHR087W, strain rtc3, active compounds read low
[8] = locus YJR043C, strain POL32, active compounds read low
[9] = locus YJR075W, strain HOC1, active compounds read low
[10] = locus YLR039C, strain RIC1, active compounds read low
[11] = locus YLR058C, strain SHM2 (second series), active compounds read low
[12] = locus YLR085C, strain ARP6, active compounds read low
[13] = locus YLR262C, strain YPT6, active compounds read low
[14] = locus YML094W, strain GIM5, active compounds read low
[15] = locus YMR219W, strain ESC1, active compounds read low
[16] = locus YMR263W, strain SAP30, active compounds read low
[17] = locus YNL153C, strain GIM3, active compounds read low
[18] = locus YNL298W, strain CLA4 (second series), active compounds read low
[19] = locus YNL322C, strain KRE1, active compounds read low
[20] = locus YNR030W, strain Alg12, active compounds read low
[21] = locus YPL055C, strain LGE1, active compounds read low
[22] = locus YPL241C, strain CIN2, active compounds read low
[23] = locus YPR135W, strain CTF4, active compounds read low
[24] = locus YMR307W, strain GAS1, active compounds read low

Measured: normalized growth

OCC(O)Cn1c2ccccc2c2ccccc21 (stereo unspecified)
inactive: [1] 1.01 | [2] 1.04 | [3] 1.03 | [4] 0.986 | [5] 1.02 | locus YGR229C, strain SMI1, active compounds read low 0.994 | [6] 1.07 | [7] 0.953 | locus YJL187C, strain SWE1, active compounds read low 1 | [8] 0.987 | [9] 1.01 | [10] 0.982 | [11] 0.988 | [12] 0.97 | [13] 0.959 | [14] 0.975 | [15] 0.986 | [16] 1.01 | [17] 1.02 | [18] 0.984 | [19] 0.999 | [20] 0.977 | locus YOL006C, strain TOP1, active compounds read low 1 | [21] 0.932 | [22] 0.985 | [23] 1.02

O=C(O)c1oc(C(=O)O)c(OCc2ccccc2)c1OCc1ccccc1
inactive: [1] 1.01 | locus YBR229C, strain ROT2, active compounds read low 1.02 | locus YCL061C, strain MRC1, active compounds read low 0.984 | [2] 0.973 | locus YDL134C, strain PPH21, active compounds read low 0.998 | [3] 0.973 | [4] 1.01 | [5] 0.976 | [6] 0.963 | [7] 1.03 | [8] 0.965 | [9] 0.988 | [10] 0.993 | [11] 1.02 | [12] 1.01 | [13] 0.981 | [14] 1.03 | [15] 0.997 | [16] 0.997 | [24] 1.03 | [17] 0.988 | [18] 0.986 | [19] 0.963 | [20] 0.998 | [21] 1.07 | [22] 1.01 | [23] 1

OC(COCc1ccccc1)Cn1c2ccccc2c2ccccc21 (stereo unspecified)
inactive: locus YAR019C, strain CDC15, active compounds read low 0.951 | locus YBL105C, strain PKC1, active compounds read low 0.95 | locus YBR135W, strain CKS1, active compounds read low 0.951 | locus YBR136W, strain MEC1, active compounds read low 0.952 | locus YBR160W, strain CDC28, active compounds read low 0.955 | locus YDL017W, strain CDC7, active compounds read low 0.953 | locus YDL028C, strain MPS1, active compounds read low 0.951 | [2] 0.98 | locus YDL108W, strain KIN28, active compounds read low 0.952 | locus YDL132W, strain cdc53, active compounds read low 0.952 | locus YDL214C, strain PRR2, active compounds read low 0.903 | locus YDR052C, strain DBF4, active compounds read low 0.965 | locus YDR054C, strain cdc34, active compounds read low 0.939 | locus YDR226W, strain ADK1, active compounds read low 0.965 | locus YDR477W, strain SNF1, active compounds read low 0.888 | locus YER123W, strain YCK3, active compounds read low 0.888 | locus YER133W, strain GLC7, active compounds read low 0.876 | locus YFL009W, strain cdc4, active compounds read low 0.964 | locus YFL029C, strain CAK1, active compounds read low 0.947 | locus YFR003C, strain YPI1, active compounds read low 0.947 | locus YFR019W, strain FAB1, active compounds read low 0.954 | locus YFR028C, strain CDC14, active compounds read low 0.96 | locus YGR040W, strain KSS1, active compounds read low 0.888 | locus YGR052W, strain FMP48, active compounds read low 0.874 | locus YGR092W, strain DBF2, active compounds read low 0.838 | locus YHR079C, strain IRE1, active compounds read low 0.729 | locus YHR082C, strain KSP1, active compounds read low 0.91 | locus YHR205W, strain SCH9, active compounds read low 0.936 | locus YIL147C, strain SLN1, active compounds read low 0.953 | locus YJL095W, strain BCK1, active compounds read low 0.866 | locus YJL128C, strain PBS2, active compounds read low 0.917 | locus YJL157C, strain FAR1, active compounds read low 0.882 | locus YJR016C, strain ILV3, active compounds read low 0.953 | locus YJR066W, strain TOR1 (second series), active compounds read low 0.917 | locus YJR066W, strain TOR1, active compounds read low 0.886 | locus YKL048C, strain ELM1, active compounds read low 0.973 | locus YKL067W, strain YNK1, active compounds read low 0.905 | locus YKL101W, strain HSL1, active compounds read low 0.891 | locus YKL193C, strain SDS22, active compounds read low 0.953 | locus YKL203C, strain TOR2, active compounds read low 0.877 | locus YLR133W, strain CKI1, active compounds read low 0.893 | locus YLR403W, strain SFP1, active compounds read low 0.907 | locus YML070W, strain DAK1, active compounds read low 0.876 | locus YMR001C, strain CDC5, active compounds read low 0.944 | locus YMR205C, strain PFK2 (second series), active compounds read low 0.939 | locus YMR277W, strain FCP1, active compounds read low 0.955 | locus YNL006W, strain LST8, active compounds read low 0.946 | locus YNL020C, strain ARK1, active compounds read low 0.881 | locus YNL161W, strain CBK1, active compounds read low 0.947 | locus YNL183C, strain NPR1, active compounds read low 0.885 | locus YNL207W, strain RIO2, active compounds read low 0.946 | locus YNL222W, strain SSU72, active compounds read low 0.958 | locus YNL307C, strain MCK1 (second series), active compounds read low 0.885 | locus YOL078W, strain AVO1, active compounds read low 0.959 | locus YOL136C, strain PFK27, active compounds read low 0.898 | locus YOR061W, strain CKA2, active compounds read low 0.924 | locus YOR119C, strain RIO1, active compounds read low 0.933 | locus YOR231W, strain MKK1, active compounds read low 0.837 | locus YOR329C, strain SCD5, active compounds read low 0.952 | locus YPL031C, strain PHO85, active compounds read low 0.845 | locus YPL204W, strain HRR25, active compounds read low 0.791 | locus YPL209C, strain IPL1, active compounds read low 0.955 | locus YPR025C, strain CCL1, active compounds read low 0.953 | locus YPR106W, strain ISR1, active compounds read low 0.95 | locus YPR111W, strain DBF20, active compounds read low 0.933 | strain NNK1, active compounds read low 0.932 | strain TSCII, active compounds read low 0.945
active: [6] 0.632 | locus YLR113W, strain HOG1, active compounds read low 0.769 | locus YPL256C, strain CLN2, active compounds read low 0.792

CCCN(CC1CC1)c1nc(C)nc(Nc2c(Cl)cc(Cl)cc2Cl)c1Cl
active: locus YNL197C, strain WHI3, active compounds read low 1.13 [resistant] | locus YOR083W, strain WHI5 (second series), active compounds read low 1.18 [resistant]
inactive: [1] 1.02 | locus YAL040C, strain CLN3, active compounds read low 1.06 | locus YCL061C, strain MRC1 (second series), active compounds read low 1 | [3] 1.01 | locus YDR363W, strain ESC2, active compounds read low 0.999 | locus YER002W, strain NOP16, active compounds read low 1.05 | [9] 1.01 | [16] 1.01 | [24] 1 | [17] 1.06 | locus YNL224C, strain SQS1, active compounds read low 1.05
